The record followed here is PubChem BioAssay.

Active and inactive are the calls of the source.

Experiment [1] in a line: anti-His antibody binders, primary screen, artefact control for SMM control protein annotation, biochemical, small-molecule microarray, 635 nm fluorescence (AID 1128).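 Also: score merges feature fluorescence with signal-to-noise for each printed compound spot.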 Conditions: anti-His Alexa647 antibody binding, higher = more signal.
In experiment [2] the test system is Human papillomavirus type 1a E7 protein (residues 1-88). The experiment is described as follows: HPV1a E7 small-molecule binders, primary screen, biochemical, small-molecule microarray, residues 1-88, 635 nm (AID 1129). The settings on record: small-molecule microarray binding, fluorescence 635 nm; higher = more signal.
The target in experiment [3] is Focal adhesion kinase 1 (Homo sapiens) (UniProt Q05397). Description: small-molecule microarray binders of FAK, primary screen, biochemical, 635/667 nm fluorescence, BSA, DTT (AID 1130).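 Also: composite of spot emission at 667 nm and signal to noise over triplicate slides.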 The settings on record: PTK2 binding, 635 nm fluorescence, higher = more signal.
Focal adhesion kinase 1 (Homo sapiens), sequence (Q05397 whole entry, looked up): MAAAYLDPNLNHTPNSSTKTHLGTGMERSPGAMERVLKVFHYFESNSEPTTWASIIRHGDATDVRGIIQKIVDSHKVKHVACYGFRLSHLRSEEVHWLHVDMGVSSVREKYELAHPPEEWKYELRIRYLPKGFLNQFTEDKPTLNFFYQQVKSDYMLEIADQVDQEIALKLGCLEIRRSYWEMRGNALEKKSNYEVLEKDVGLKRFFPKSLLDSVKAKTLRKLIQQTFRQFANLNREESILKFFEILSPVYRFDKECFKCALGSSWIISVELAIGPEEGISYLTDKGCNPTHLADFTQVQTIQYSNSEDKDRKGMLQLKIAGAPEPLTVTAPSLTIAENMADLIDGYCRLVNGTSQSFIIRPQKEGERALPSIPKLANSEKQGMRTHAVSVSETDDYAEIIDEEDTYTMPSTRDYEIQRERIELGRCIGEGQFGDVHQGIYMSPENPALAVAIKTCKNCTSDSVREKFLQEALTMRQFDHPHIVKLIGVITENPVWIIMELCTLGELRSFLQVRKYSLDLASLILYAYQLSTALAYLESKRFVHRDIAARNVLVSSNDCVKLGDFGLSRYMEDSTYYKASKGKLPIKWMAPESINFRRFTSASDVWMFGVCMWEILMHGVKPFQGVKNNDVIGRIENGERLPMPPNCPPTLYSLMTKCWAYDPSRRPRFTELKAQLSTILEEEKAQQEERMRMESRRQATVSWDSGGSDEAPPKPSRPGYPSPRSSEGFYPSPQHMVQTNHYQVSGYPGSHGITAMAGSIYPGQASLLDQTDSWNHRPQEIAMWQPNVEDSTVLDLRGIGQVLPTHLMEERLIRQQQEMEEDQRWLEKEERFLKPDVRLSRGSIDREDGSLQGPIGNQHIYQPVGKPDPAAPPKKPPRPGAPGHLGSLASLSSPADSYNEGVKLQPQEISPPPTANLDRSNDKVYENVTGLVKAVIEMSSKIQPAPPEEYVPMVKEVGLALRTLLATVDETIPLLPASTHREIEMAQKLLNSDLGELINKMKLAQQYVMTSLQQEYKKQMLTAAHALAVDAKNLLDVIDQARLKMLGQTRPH
Experiment [4] concerns Fibrinogen (Alexa647-labelled). Description: fibrinogen binders on compound microarrays, profiling panel, artefact control for SMM control-protein annotation, biochemical, small-molecule microarray, 635/667 nm fluorescence (AID 1131).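 Also: z-score merges 667 nm fluorescence with per-spot signal-to-noise over triplicate slides.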 The settings on record: fibrinogen-A647 binding fluorescence, higher = more signal.
The target of experiment [5] is Follistatin (Homo sapiens) (UniProt P19883). The experiment is described as follows: follistatin binders on small-molecule microarrays, primary screen, biochemical, small-molecule microarray, 635/667 nm fluorescence (AID 1132). The settings on record: FST binding, 635 nm fluorescence, higher = more signal.
Follistatin (Homo sapiens), sequence (P19883 whole entry, looked up): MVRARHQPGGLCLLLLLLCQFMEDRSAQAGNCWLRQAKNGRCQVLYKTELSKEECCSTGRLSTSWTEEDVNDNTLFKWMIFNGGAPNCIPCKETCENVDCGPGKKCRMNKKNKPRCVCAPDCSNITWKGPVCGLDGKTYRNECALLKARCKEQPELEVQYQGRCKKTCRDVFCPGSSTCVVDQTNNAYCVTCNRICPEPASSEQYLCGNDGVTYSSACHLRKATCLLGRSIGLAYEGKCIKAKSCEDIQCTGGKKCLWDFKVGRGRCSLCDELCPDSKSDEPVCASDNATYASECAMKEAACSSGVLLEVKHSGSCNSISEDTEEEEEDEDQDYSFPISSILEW
For experiment [6], the target named is Fibroblast growth factor 2 (Homo sapiens) (UniProt P09038). Description: FGF2 binders on small-molecule microarrays, primary screen, biochemical, small-molecule microarray, 635/667 nm fluorescence (AID 1133). Conditions: small-molecule microarray binding, FGF2, fluorescence 635/667; higher = more signal.
Fibroblast growth factor 2 (Homo sapiens), sequence (P09038 whole entry, looked up): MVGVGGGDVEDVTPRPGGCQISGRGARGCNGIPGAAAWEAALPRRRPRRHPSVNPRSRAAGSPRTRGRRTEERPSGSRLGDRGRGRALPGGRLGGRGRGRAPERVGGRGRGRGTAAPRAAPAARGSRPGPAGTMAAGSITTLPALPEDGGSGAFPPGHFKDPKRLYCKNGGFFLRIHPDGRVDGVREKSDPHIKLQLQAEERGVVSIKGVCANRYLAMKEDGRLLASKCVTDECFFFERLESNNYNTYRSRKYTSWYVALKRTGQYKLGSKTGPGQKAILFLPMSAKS
Experiment [7] can be described thus: mitochondrial membrane potential change in A549 cells, profiling panel, cell-based, JC-1 fluorescence, basal, 24 h, 100 nL (AID 1138).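 Also: A549 lung adenocarcinoma cells under basal conditions with no added stimulus; test concentration not given here.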 The settings on record: higher = more signal.
The test system of another experiment is Lefty1. The experiment is described as follows: Lefty1 binders on small-molecule microarrays, primary screen, biochemical, small-molecule microarray, 635/667 nm fluorescence (AID 1139). Conditions: small-molecule microarray binding, fluorescence 635/667; higher = more signal.
Experiment [8] has as its system wheat germ agglutinin (Triticum aestivum), Alexa647-labelled. Description: wheat germ agglutinin binders on compound microarrays, profiling panel, artefact control for SMM control-protein annotation, biochemical, small-molecule microarray, 635/667 nm fluorescence (AID 1140).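 Also: score merges 667 nm feature emission with signal to noise over triplicate slides.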 The settings on record: WGA-A647 binding, 635 nm fluorescence, higher = more signal.
The target of experiment [9] is Luciferin 4-monooxygenase (Photinus pyralis) (UniProt P08659). The experiment is described as follows: firefly luciferase enzyme inhibitors, primary screen, biochemical, luminescence, purified enzyme, 2006 set (AID 1141).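 Also: cell-free assay with purified firefly luciferase at 100 ng per well in PBS; test concentration not given here.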 The settings on record: SteadyGlo luminescence, 30 min, higher = more signal, called active from +8 up or from −8 down.
Luciferin 4-monooxygenase (Photinus pyralis), sequence (P08659 whole entry, looked up): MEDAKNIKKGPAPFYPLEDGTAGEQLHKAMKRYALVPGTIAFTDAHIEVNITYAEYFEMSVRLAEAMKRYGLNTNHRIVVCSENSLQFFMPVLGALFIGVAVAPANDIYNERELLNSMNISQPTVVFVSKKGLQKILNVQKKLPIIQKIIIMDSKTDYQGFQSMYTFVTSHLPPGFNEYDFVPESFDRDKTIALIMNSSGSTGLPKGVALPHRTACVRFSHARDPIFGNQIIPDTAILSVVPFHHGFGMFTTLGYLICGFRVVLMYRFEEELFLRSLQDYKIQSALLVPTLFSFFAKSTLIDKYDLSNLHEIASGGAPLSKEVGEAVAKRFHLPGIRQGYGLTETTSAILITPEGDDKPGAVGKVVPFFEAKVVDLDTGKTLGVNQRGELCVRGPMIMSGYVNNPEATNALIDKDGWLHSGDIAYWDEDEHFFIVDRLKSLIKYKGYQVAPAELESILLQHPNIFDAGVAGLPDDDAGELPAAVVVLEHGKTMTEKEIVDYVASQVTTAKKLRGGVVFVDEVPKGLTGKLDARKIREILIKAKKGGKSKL

For the compound `CCCN1C(=O)[C@]2(CCC(=O)OC(C)(C)C)N=C(c3ccc(OCCCO)cc3)O[C@@H]2c2ccccc21`, the composite z-score in experiment [1] was found to be 0.144; in experiment [2], 1.01; in experiment [3] it was 0.497; in experiment [4], 0.496; in experiment [5], 1.49; in [6] it was 0.714. Also, the figures for the composite z-score (with Lefty1; in experiment [8]) were 0.37 and 0.0961, respectively. Besides, the z-score in experiment [7] is 0.719; in experiment [9], -1.55 (inactive).
Turning to `CN(C)CCCC[C@@H]1NC(=O)[C@@H]2C[C@H](C(=O)NCCCCCN)[C@H](c3cccc(OCCO)c3)N2C1=O`, the composite z-score was 2.76 in [1]; 1.05 in [2]; -0.155 in experiment [3]; 0.851 in [4]; 1.08 in [5]; 1.25 in experiment [6]. In addition, the composite z-score in the experiment on Lefty1 is 0.908; in [8], 0.632. The figures for the z-score in experiment [7] and in experiment [9] were 2.13 and -1.6 (inactive), respectively.
For the compound `CC(C)c1nc2cc(Br)ccc2c(=O)o1`, the composite z-score in [1] was 0.405; in experiment [2], 0.854; in experiment [3] it was 0.224; in experiment [4], 0.871; in experiment [5] it was 0.296; in experiment [6] it was -0.357. Also, the figures for the composite z-score (in the experiment with Lefty1; in [8]) were -0.0283 and 0.834, respectively. The z-score in experiment [7] was 0.48; in [9], 0.672 (inactive).
As for `CC(C)(C)N1CC=CC23O[C@@H]4/C=C\CCCOC(=O)C4[C@H]2C(=O)N(CCCCCO)[C@@H]3C1=O` (stereo not given in full), the composite z-score is -1.23 in experiment [1]; -0.75 in experiment [2]; -0.716 in experiment [3]; -0.865 in experiment [4]; -1.06 in [5]; -0.594 in experiment [6]. Besides, the values for the composite z-score (with Lefty1; in experiment [8]) were -1.4 and -0.408, respectively. The z-score in experiment [7] is -0.137; in experiment [9], 0.215 (inactive).
For the compound `CCOC(=O)C[C@H]1[C@H](OC(=O)c2cc3ccccc3oc2=O)[C@@H](NC(=O)CC(C)C)c2cc(OCCCO)ccc2N1C(=O)Cc1ccc(OC)cc1`, the composite z-score is 0.0111 in experiment [1]; 0.43 in experiment [2]; -0.0515 in experiment [3]; 0.942 in experiment [4]; 0.642 in experiment [5]; 0.443 in experiment [6]. Moreover, the composite z-score is 0.849 in the experiment on Lefty1 and 0.158 in experiment [8]. Besides, the z-score in experiment [7] is 0.613; in experiment [9], 0.411 (inactive).
Turning to `CO[C@H]1O[C@H](CO)[C@@H](OC(=O)Nc2ccccc2)[C@H](OC(=O)Nc2ccccc2)[C@H]1OC(=O)Nc1ccccc1`, the composite z-score in experiment [1] worked out at 2.2; in [2] it was 1.26; in experiment [3] it was 0.972; in experiment [4] it was 1.01; in experiment [5], 0.943; in experiment [6], 1.02. Also, the composite z-score in the experiment with Lefty1 is 0.389; in experiment [8], 0.791. Also, the z-score is 0.281 in experiment [7] and 1.15 (inactive) in [9].
Turning to `C=C(COC)/C(=C/C[C@H](OC(C)=O)c1ccccc1OCCO)c1cc(C(=O)OC)ccc1OC`, the composite z-score in [1] was found to be 0.101; in experiment [2], 0.639; in experiment [3], 0.473; in experiment [4], 0.328; in experiment [5] it was 1.18; in experiment [6], 0.54. Besides, the composite z-score in the experiment on Lefty1 was 0.726; in experiment [8], -0.0912. Moreover, the z-score in [7] was 0.45; in [9] it was -0.419 (inactive).
`C[N+](C)(C)CCCC[C@@H]1NC(=O)[C@H]2C[C@@H](C(=O)NCCCCCNC(=O)CS)[C@@H](c3cccc(OCCO)c3)N2C1=O`: the composite z-score in [1] was 1.38; in experiment [2] it was 0.518; in experiment [3], 0.247; in [4] it was 0.821; in [5], 0.78; in experiment [6], 0.549. Moreover, the composite z-score in the experiment on Lefty1 was -0.383; in experiment [8], 0.343. In addition, the values for the z-score in experiment [7] and in experiment [9] were 0.299 and -1.09 (inactive), respectively.
Consider `CC(=O)c1ccc(C(O)C2C=CC3C(=O)N(c4ccccc4)C(=O)C3N2Nc2ccc(C(C)C)cc2)cc1` (stereo not given), for which the composite z-score stood at 0.779 in [1]; 1.23 in experiment [2]; 0.329 in experiment [3]; 0.939 in [4]; 1.13 in experiment [5]; 1.1 in [6]. The values for the composite z-score (in the experiment on Lefty1; in [8]) were -0.212 and 1.17, respectively. The z-score was 0.678 in [7] and -1.41 (inactive) in experiment [9].
As for `C=CCC(OC(C)=O)[C@@H]1[C@@H](N(Cc2cccc3ccccc23)C(=O)c2ccc(-c3ccccc3)cc2)c2cc(OCCCO)ccc2N1C(=O)Cc1ccc2ccccc2c1` (stereo not given in full), the composite z-score is 0.203 in experiment [1]; 0.0951 in experiment [2]; -0.166 in experiment [3]; -0.052 in [4]; 0.592 in [5]; 0.0824 in [6]. The composite z-score is -0.415 in the experiment with Lefty1 and -0.194 in experiment [8]. Also, the z-score was 0.412 in [7] and 0.223 (inactive) in experiment [9].
`[N-]=[N+]=Nc1ccccc1[C@@H]1OC(c2ccc(OCCCO)cc2)=N[C@]1(CCS(=O)(=O)c1ccccc1)C(=O)NCC(O)CO` (stereo not given in full): the composite z-score is 0.592 in experiment [1]; 0.794 in [2]; 0.131 in [3]; 0.911 in [4]; 0.518 in [5]; -0.0365 in experiment [6]. The composite z-score was -0.285 in the experiment with Lefty1 and 1.02 in [8]. Besides, the z-score in experiment [7] was -0.298; in [9], -9.87 (active).
`O=C1N(CCS(=O)(=O)c2ccccc2)c2ccccc2C[C@]12N=C(c1ccc(OCCCO)cc1)O[C@@H]2c1ccccc1`: the composite z-score in experiment [1] is 2.16; in experiment [2], 0.806; in experiment [3] it was 0.311; in [4], 0.783; in experiment [5] it was 1.41; in experiment [6], 1.71. For the same compound, the composite z-score with Lefty1 is 0.393; in experiment [8], 0.392. Moreover, the z-score in [7] was 0.972; in experiment [9], -0.889 (inactive).
`CCCCC(=C=CC[C@H](O)c1ccc(CO)o1)CCO`: the composite z-score in experiment [1] was 0.149; in experiment [2], 0.661; in experiment [3], 0.323; in experiment [4] it was -0.884; in experiment [5] it was 0.986; in experiment [6], 0.662. For the same compound, the composite z-score in the experiment on Lefty1 came out at 0.738; in experiment [8] it was 0.0416. In addition, the values for the z-score in experiment [7] and in experiment [9] were 0.164 and -0.783 (inactive), respectively.
`COC(=O)[C@@]1(Cc2ccccc2)[C@H]2c3cc(C(=O)N(C)C)n(CCSC(=N)N)c3C[C@H]2CN1C(=O)c1ccccc1`: the composite z-score was 0.367 in [1]; 0.336 in experiment [2]; 0.117 in experiment [3]; 0.869 in [4]; -0.239 in experiment [5]; 0.277 in [6]. In addition, the composite z-score in the experiment on Lefty1 was -0.318; in [8] it was 0.164. The z-score in experiment [7] is 0.378; in [9], 1.13 (inactive).
Take `CC(C)OC(=O)CC(=O)CC(O)c1cccc([N+](=O)[O-])c1` (stereo not given): the composite z-score in experiment [1] is 0.68; in [2], 1.14; in experiment [3], 0.4; in [4], 0.438; in experiment [5], 0.461; in experiment [6] it was -0.277. Also, the results for the composite z-score (in the experiment with Lefty1; in [8]) were -0.0245 and 0.265, respectively. Moreover, the figures for the z-score in [7] and in experiment [9] were -0.428 and 1.9 (inactive), respectively.
In the case of `COCCOC(=O)N1C(=O)[C@@]2(c3ccccc31)[C@H](c1ccc(O)cc1)N1[C@H](c3ccccc3)[C@H](c3ccccc3)OC(=O)[C@H]1[C@@H]2C(=O)N1CCCCCCC1`, the composite z-score in [1] was 2.71; in [2] it was 1.21; in [3], 0.791; in experiment [4] it was 0.941; in experiment [5], 1.46; in experiment [6], 1.74. The composite z-score in the experiment on Lefty1 is 1.72; in experiment [8], 1.43. The z-score in experiment [7] was -1.16; in experiment [9], 0.171 (inactive).
Turning to `COC(=O)[C@@]1(Cc2ccccc2)N=C(c2ccc(OCCCO)cc2)O[C@H]1c1ccccc1CN=[N+]=[N-]`, the composite z-score was 1.91 in experiment [1]; 0.997 in experiment [2]; 0.291 in [3]; 0.447 in [4]; 1.33 in experiment [5]; 1.02 in experiment [6]. Besides, the composite z-score worked out at 0.434 with Lefty1 and 0.0777 in [8]. Further, the z-score in [7] was -1.07; in experiment [9] it was -2.05 (inactive).
